Pf apPOL inh – Pf-apPOL DNA polymerase inhibition | AID 1794808 | Recombinant Pf-apPOL, molecular beacon fluorescence, 1.5 h | inhibition, % at 10 µM | 0.25% of 210,000 active
mHTT CaM bind – disrupts binding of mutant huntingtin to calmodulin. AID 1671202. 3.6% of 190,000 active. inhibition, % at 15 µM. AlphaScreen His-mHTT/GST-CaM binding, luminescence. P42858
A number is an active result; - = inactive; . = not tested or not shown. Sampled rows, rich in hits. Any-hit rate of the full collection: about 3.6%. Rule as the data show it: active = inhibition above about 50%; inactive = the rest.

SMILES | Pf apPOL inh | mHTT CaM bind
Cc1cc(Nc2ccc(Cl)cc2)n2nccc2n1 | - | 63.5
CC(C)n1cc2cc(C(=O)N3CCN(Cc4ccc5c(c4)OCO5)CC3)sc2c1 | - | 65
Cc1ccnc(NC(=O)c2ccc(C(=O)Nc3cc(C)ccn3)cc2)c1 | - | -
CCOc1ccc(CCN2C(=O)CCC2(C)C(=O)NC2CCCC2)cc1 (configuration not stated) | - | -
Cc1nc2c(C(=O)NCc3ccccc3)cnn2c(C)c1Cc1ccc(Cl)cc1 | - | -
COc1cc(C2Oc3ccccc3C3CC(c4cccs4)=NN32)cc(OC)c1O (configuration not stated) | - | -
CN(C)c1ccc(C=Nc2ccccc2O)cc1[N+](=O)[O-] | - | -
COc1ccc(-c2cc(O)cc3sc(=O)oc23)cc1 | - | 74
COc1ccc(OC)c(CN2CCc3nc(N4CCC(C)CC4)ncc3C2)c1 | - | 52
Cc1onc(-c2ccccc2)c1C(=O)NCc1ccc(Cl)c(Cl)c1 | - | -
O=C1Nc2ccc(Br)cc2/C1=C/c1cccc(Cl)c1 | - | -
O=C(CSc1cn(Cc2ccc(F)cc2)c2ccccc12)N1CCOCC1 | - | -
CC1=NN(C(=O)COc2cc(C)c(Cl)c(C)c2)C(O)(C(F)(F)F)C1 (configuration not stated) | - | -
O=C(NCc1cc(-c2ccco2)on1)c1ccc(=O)oc1 | 63 | -
COc1ccc(CNC(=O)CSc2nnc(C(c3ccccc3)c3ccccc3)n2C)cc1 | - | -
CN(CC(=O)NCCc1ccccc1)S(=O)(=O)c1ccc2[nH]c3c(c2c1)CCCC3 | - | -
COc1ccc(NC(=O)c2cccc(N3CCNC(c4ccccc4)C3)n2)c(OC)c1 (configuration not stated) | - | 70
COc1cc(-c2nc3ncccn3c2Nc2ccc(C)cc2)ccc1O | - | -
O=C(NC1CC1)C(Cc1ccccc1)c1ccccc1 (configuration not stated) | - | -
O=C1OC(c2ccc([N+](=O)[O-])cc2)=N/C1=C\c1ccccc1Cl | - | -
CC(C)(C)n1nc2c(c1NC(=O)c1ccc(F)cc1)CSC2 | - | 58
CN(C)c1ccc(/C=C/C=C2/SC(=Nc3ccccc3)NC2=O)cc1 | - | -
O=C(NC1CCN(Cc2ccccc2)CC1)c1ccc2c(c1)NC(=O)C1CCC(=O)N21 (configuration not stated) | - | -
O=c1cc(-c2ccccc2)nc2n1CCN2CCCN1CCOCC1 | - | -
COc1cc(C(=O)Nc2cc(C)on2)cc(OC)c1OC | - | -
SMILES | Pf apPOL inh | mHTT CaM bind
Cc1sc2ccn(Cc3ccc(F)cc3)c(=O)c2c1C(=O)N1CCCC(C)C1 (configuration not stated) | - | 66
CCSc1nnc(-c2nn(C)c3c2CN(C(=O)c2ccccc2OC)CC3)n1C | - | -
CCC(=O)N1CCC(CCOc2ccccc2F)CC1 | - | -
COc1ccc(CC(=O)N2CCc3c(c(C(=O)NCc4ccc(F)cc4)nn3C)C2)cc1 | - | 74
O=c1[nH]cc(NCc2ccccc2)c(=O)[nH]1 | - | .
O=C(CSc1cn(CCNC(=O)c2cccs2)c2ccccc12)Nc1ccccc1F | - | -
N#CC1=C(N)Oc2cc(O)ccc2C1c1ccc(Cl)c(Cl)c1 (configuration not stated) | - | 100
O=C(Nc1cccc(Cl)c1)Nc1cccc(-c2ccc3nncn3n2)c1 | - | -
O=c1c(I)cn(Cc2ccccc2)c(=O)n1Cc1ccccc1 | - | -
O=C(NCc1ccco1)c1cc2n(n1)C(C(F)(F)F)CC(c1cccs1)N2 (configuration not stated) | - | -
CCC(C)(C(=O)NC1CCCCC1)N(C)C(=O)Cc1c[nH]c2ccccc12 (configuration not stated) | - | -
COCCCNC(=O)c1cnn2c(C)c(Cc3ccc(Cl)cc3)c(C)nc12 | - | 90
CCCCC(=O)N1CCN(c2nc(C(C)C)c3c(c2C#N)CC(C)(C)OC3)CC1 | - | -
CC(=O)c1cccc(NC(=O)c2cc3c(n2C)CCN(Cc2cccc(F)c2)C3)c1 | - | 60
Cc1ccc([N+](=O)[O-])cc1N=Cc1cc2c(cc1[N+](=O)[O-])OCO2 | - | -
COc1cc(/C=C2\C(=O)ON=C2C)cc(Cl)c1OCc1ccc(F)cc1 | - | 74.0
COc1ccc(-c2nc3cccnc3n2C2CCN(C(=O)NC(C)C)C2)cc1 (configuration not stated) | - | -
O=C(CC1CCN(C(=O)c2ccccc2)CC1)NCCCN1CCCCC1 | - | -
CCN(CC)c1ccc(C#N)cc1 | - | .
O=C(Nc1ccccn1)c1c(O)c2cccc3c2n(c1=O)CCC3 | - | -
O=C(NCc1ccccc1)c1ncccn1 | - | -
Cc1ccc(CNC(=O)C2(C)CCCN(C(=O)Nc3ccc(Cl)cc3)C2)cc1 (configuration not stated) | - | -
Cc1cccc(-c2nc(C3CCN(S(=O)(=O)c4cccc(C)c4)CC3)no2)c1 | - | -
O=C(NCc1cccnc1)C(=O)Nc1ccccc1F | - | -
O=c1[nH]c2ccc(N=Cc3cc([N+](=O)[O-])c(Cl)cc3Cl)cc2[nH]1 | - | 94
SMILES | Pf apPOL inh | mHTT CaM bind
CSc1nc(N2CCOCC2)nc(-c2ccccc2)c1C#N | - | .
OC[C@H]1NC[C@@H](O)[C@@H]1O | - | .
COc1ccc(C2N(c3ccc(OC)cc3)C(=O)C3CCCN32)cc1 (configuration not stated) | - | -
Cn1nccc1C(=O)N1CCCC(c2cc(-c3ccccc3)n[nH]2)C1 (configuration not stated) | - | -
COc1cccc(CNC(=O)CN(C)S(=O)(=O)c2ccc3[nH]c4c(c3c2)CCCC4)c1 | - | -
Cc1cc2nn(-c3ccccc3)nc2cc1N | - | -
OC(C#Cc1ccccc1)c1ccco1 (configuration not stated) | 70 | 100
CC(=O)Nc1ccc(S(=O)(=O)Nc2ccc([N+](=O)[O-])cn2)cc1 | - | -
CC(C)(C)c1cc(Cc2cc(C(C)(C)C)c(O)c(C(C)(C)C)c2)c(O)c(C(C)(C)C)c1 | . | -
O=C(Nc1cccc(Cl)c1)c1nn2c(c1Cl)NC(c1cccs1)CC2C(F)(F)F (configuration not stated) | - | -
O=C(OCc1cc(-c2ccc3c(c2)OCCO3)on1)c1cc(-c2ccco2)n[nH]1 | 67 | 69
CCc1ccc(NC(=O)N2CCC3(CC2)Nc2cc(F)ccc2-n2cccc23)cc1 | - | 72
Cc1ccc(NC(=O)CN2CCc3ccccc3C2C(=O)N2CCCC2)cc1Cl (configuration not stated) | - | 64
Nc1ccc(Oc2cccc(Oc3ccc(N)cc3)c2)cc1 | - | 52
O=C1CCN(CCc2ccccc2)CCN1[C@H](COc1ccccc1)Cc1ccccc1 | - | 98
O=C(Cn1cccc(S(=O)(=O)N2CCCC2)c1=O)c1ccccc1Cl | - | -
COc1ccc(CNC(=O)CC2CCN(C(=O)c3ccc(C)cc3)CC2)cc1 | - | -
CCN(CC)c1ccc(CN2CCN(c3ncccn3)CC2)cc1 | - | -
CCCc1cc(=O)oc2cc(OCC(=O)OCC(=O)c3ccc(Cl)cc3)ccc12 | - | .
Clc1cccc(N2CCN(c3ncnc4c3nc3n4CCCC3)CC2)c1 | - | -
C[C@H]1[C@@H](NC(=O)Cc2ccsc2)CC[C@@]23CCCN2C(=O)CCC[C@@H]13 | - | -
CCc1nnc(NC(=O)CSc2nnc(-c3ccco3)c(-c3ccco3)n2)s1 | - | 65.0
O=C(CN(C1CCCCC1)S(=O)(=O)c1ccccc1)N1CCN(c2ccc(F)cc2)CC1 | - | 60
Cc1cc(C)n2ncc(C(N)=NO)c2n1 | - | .
COc1ccccc1NC(=O)c1c(NCc2ccccn2)sc2c1CCCC2 | - | 50
